According to PubChem BioAssay (NCI):
About 79,000 compounds went through this panel and 15% of them were active in at least one assay; those are over-represented in the sample as a whole. Activity calls are given as the source filed them. Rule as the data show it: active = growth inhibition above about 70%; inactive = the rest.

Key:
[1] = NCI Yeast Anticancer Drug Screen. Data for the mec2-1 strain (AID 157); settings: S. cerevisiae mec2-1 strain, hits give high values
Procedure, shortened: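 Strain: mec2-1 (DNA repair/cell cycle alteration). Compound exposure, then growth measured; inhibition expressed relative to vehicle.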

[2] = NCI Yeast Anticancer Drug Screen. Data for the rad14 strain (AID 159);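 also: 0% = growth of vehicle-treated control cultures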; settings: S. cerevisiae rad14 strain growth inhibition, hits give high values
Procedure, shortened: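 Growth inhibition vs vehicle controls; genetically altered yeast strain (DNA damage repair defect) treated with test compounds.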

[3] = NCI Yeast Anticancer Drug Screen. Data for the sgs1 mgt1 strain (AID 161);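 also: 0% = growth of cultures given vehicle only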; settings: S. cerevisiae sgs1 mgt1 strain, hits give high values
Procedure, shortened: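 Genetically altered yeast, compound exposure, growth inhibition relative to vehicle.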

[4] = NCI Yeast Anticancer Drug Screen. Data for the CLN2oe strain (AID 163);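 also: 0% = growth of vehicle-only control cultures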; settings: S. cerevisiae CLN2oe strain, hits give high values
Procedure, shortened: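 Growth of a genetically modified yeast strain is measured after compound exposure and compared with cultures given vehicle alone.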

[5] = NCI Yeast Anticancer Drug Screen. Data for the cln2 rad14 strain (AID 165);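 also: 0% = growth equal to vehicle treated cultures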; settings: S. cerevisiae cln2 rad14 strain, hits give high values
Procedure, shortened: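 Compounds are applied to the cln2 rad14 yeast strain, and growth is then compared with that of vehicle-treated cultures to give inhibition.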

[6] = NCI Yeast Anticancer Drug Screen. Data for the bub3 strain (AID 167); settings: S. cerevisiae bub3 mutant strain, hits give high values
Procedure, shortened: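 Readout: yeast growth inhibition, expressed relative to vehicle-only wells. The test organism is a mutant strain from a panel with lesions in DNA repair or checkpoint genes.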

[7] = NCI Yeast Anticancer Drug Screen. Data for the wt2 strain (AID 169);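 also: 0% = growth of vehicle-treated yeast cultures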; settings: S. cerevisiae wt2 strain growth inhibition, hits give high values
Procedure, shortened: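 This strain belongs to a panel of yeast strains with defined genetic alterations in DNA damage repair or cell cycle control. Compounds are applied, and growth inhibition is measured against vehicle-treated cultures.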

[8] = NCI Yeast Anticancer Drug Screen. Data for the mlh1 strain (AID 171);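 also: 0% = growth of vehicle-treated control cultures of the same strain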; settings: S. cerevisiae mlh1 strain growth inhibition, hits give high values
Procedure, shortened: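 Growth of the mutant yeast strain after compound exposure, expressed as inhibition relative to vehicle-only controls.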

[9] = NCI Yeast Anticancer Drug Screen. Data for the mlh1 rad18 strain (AID 175); settings: S. cerevisiae mlh1 rad18 strain growth inhibition, hits give high values
Procedure, shortened: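 Read-out is yeast growth inhibition, calculated against vehicle-only controls. The compound was applied to a strain engineered with DNA damage repair alterations.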

[10] = NCI Yeast Anticancer Drug Screen. Data for the rad52 strain (AID 147);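 also: 0% = growth of vehicle-treated control cultures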; settings: S. cerevisiae rad52 mutant growth inhibition, hits give high values
Procedure, shortened: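 Compounds are applied to a genetically defined yeast strain lacking normal DNA damage repair, and inhibition of growth is expressed relative to cultures given vehicle only.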

[11] = NCI Yeast Anticancer Drug Screen. Data for the wt1 strain (AID 149);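 also: 0% = growth of vehicle-treated wt1 cultures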; settings: S. cerevisiae wt1 strain (SPY 50644) growth inhibition, hits give high values
Procedure, shortened: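 Growth inhibition read against vehicle controls after compound exposure of the wt1 yeast strain.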

[12] = NCI Yeast Anticancer Drug Screen. Data for the rad50EPP+ strain (AID 151);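 also: 0% = growth of vehicle-treated control cultures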; settings: S. cerevisiae rad50 mutant strain, hits give high values
Procedure, shortened: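 Compounds were applied to the rad50EPP+ yeast strain, which bears a defined DNA repair alteration, and growth inhibition was determined relative to vehicle-treated cultures.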

[13] = NCI Yeast Anticancer Drug Screen. Data for the rad50 strain (AID 155);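 also: 0% = growth of vehicle-only cultures of the same strain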; settings: S. cerevisiae rad50 strain growth inhibition, hits give high values
Procedure, shortened: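 Readout: growth inhibition relative to vehicle-treated cultures. Compound exposure was carried out in a genetically defined yeast strain deficient in DNA damage repair.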

[14] = NCI Yeast Anticancer Drug Screen. Data for the sgs1 strain (AID 173);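 also: 0% = growth of vehicle-only control cultures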; settings: S. cerevisiae sgs1 mutant, hits give high values
Procedure, shortened: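 Growth of a yeast strain bearing a defined genetic alteration is measured after compound treatment. Inhibition is expressed relative to vehicle-only controls.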

[15] = NCI Yeast Anticancer Drug Screen. Data for the rad18 strain (AID 177); settings: S. cerevisiae rad18 mutant growth inhibition, hits give high values
Procedure, shortened: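 Growth of the mutant yeast strain after compound exposure, normalised to vehicle-only cultures.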

[16] = NCI Yeast Anticancer Drug Screen. Data for the mgt1 strain (AID 153); settings: S. cerevisiae mgt1 mutant growth inhibition, hits give high values
Procedure, shortened: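 Strain: mgt1 yeast, one of a set carrying defined DNA damage repair or cell cycle control alterations. Compound-treated growth compared with vehicle.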

[17] = at 5.0 µM (retest, dose inferred, filed as 0.5)
[18] = at 50.0 µM (retest, dose inferred, filed as 5.0)

Measured: growth inhibition

N#Cc1cc(N(CCCl)CCCl)c([N+](=O)[O-])cc1[N+](=O)[O-]
inactive: [1]; at 100.0 µM 67% | [2]; at 1.2 µM 3% | [2]; at 3.7 µM 7% | [2]; at 11.0 µM 19% | [2]; at 33.0 µM 61% | [3]; [17] -19% | [3]; [18] 46% | [4]; at 1.2 µM 2% | [4]; at 3.7 µM 6% | [4]; at 11.0 µM -2% | [4]; at 33.0 µM 14% | [5]; [17] 11% | [5]; [18] 43% | [6]; at 1.2 µM 11% | [6]; at 3.7 µM 10% | [6]; [17] -11% | [6]; at 11.0 µM -7% | [6]; at 33.0 µM 31% | [6]; [18] 40% | [7]; at 1.2 µM 4% | [7]; at 3.7 µM 6% | [7]; at 11.0 µM 8% | [7]; at 33.0 µM 36% | [8]; at 1.2 µM 34% | [8]; at 3.7 µM 4% | [8]; at 11.0 µM 34% | [9]; [17] 21%
active: [2]; at 100.0 µM 88% | [3]; at 50.0 µM 90.3% | [4]; at 100.0 µM 71% | [5]; at 50.0 µM 79.5% | [6]; at 50.0 µM 84.9% | [6]; at 100.0 µM 79% | [7]; at 100.0 µM 80% | [8]; at 33.0 µM 70% | [8]; at 100.0 µM 92% | [9]; [18] 76% | [9]; at 50.0 µM 80.5%

CC1CCCN(CCc2ccccc2)CC1 (centres undefined)
active: [3]; [18] 76% | [6]; [18] 83% | [9]; [18] 78%
inactive: [10]; at 1.2 µM 1% | [10]; at 3.7 µM 4% | [10]; at 11.0 µM 11% | [10]; at 33.0 µM 16% | [10]; at 100.0 µM 26% | [11]; at 1.2 µM 2% | [11]; at 3.7 µM 8% | [11]; at 11.0 µM 8% | [11]; at 33.0 µM 7% | [11]; at 100.0 µM 5% | [12]; at 1.2 µM 2% | [12]; at 3.7 µM 3% | [12]; at 11.0 µM 4% | [12]; at 33.0 µM 4% | [12]; at 100.0 µM 5% | [13]; at 1.2 µM 1% | [13]; at 3.7 µM 6% | [13]; [17] -8% | [13]; at 11.0 µM 10% | [13]; at 33.0 µM 13% | [13]; [18] 66% | [13]; at 50.0 µM 17.4% | [13]; at 100.0 µM 14% | [1]; at 1.2 µM 0% | [1]; at 3.7 µM 8% | [1]; [17] -13% | [1]; at 11.0 µM 12% | [1]; at 33.0 µM 15% | [1]; [18] 11% | [1]; at 50.0 µM 20.9% | [1]; at 100.0 µM 22% | [2]; at 1.2 µM 2% | [2]; at 3.7 µM 14% | [2]; at 11.0 µM 29% | [2]; at 33.0 µM 33% | [2]; at 100.0 µM 31% | [3]; [17] 13% | [3]; at 50.0 µM 28.8% | [4]; at 1.2 µM -5% | [4]; at 3.7 µM -8% | [4]; at 11.0 µM 18% | [4]; at 33.0 µM 30% | [4]; at 100.0 µM 43% | [5]; [17] 5% | [5]; [18] 37% | [5]; at 50.0 µM 58.6% | [6]; at 1.2 µM -3% | [6]; at 3.7 µM 0% | [6]; [17] 2% | [6]; at 11.0 µM 9% | [6]; at 33.0 µM 21% | [6]; at 50.0 µM 46.6% | [6]; at 100.0 µM 25% | [7]; at 1.2 µM 2% | [7]; at 3.7 µM 4% | [7]; at 11.0 µM 6% | [7]; at 33.0 µM 8% | [7]; at 100.0 µM 10% | [8]; at 1.2 µM 1% | [8]; at 3.7 µM 4% | [8]; at 11.0 µM 10% | [8]; at 33.0 µM 15% | [8]; at 100.0 µM 14% | [14]; at 1.2 µM 0% | [14]; at 3.7 µM 7% | [14]; at 11.0 µM 16% | [14]; at 33.0 µM 23% | [14]; at 100.0 µM 21% | [9]; [17] 19% | [9]; at 50.0 µM 34.9% | [15]; at 1.2 µM 3% | [15]; at 3.7 µM 7% | [15]; at 11.0 µM 15% | [15]; at 33.0 µM 12% | [15]; at 100.0 µM 16%

O=c1oc2ccccc2c(O)c1C(c1ccc2ccccc2c1)c1c(O)c2ccccc2oc1=O
active: [10]; at 100.0 µM 97% | [11]; at 100.0 µM 98% | [16]; at 33.0 µM 83% | [16]; at 100.0 µM 98% | [13]; [18] 93% | [13]; at 50.0 µM 73.7% | [13]; at 100.0 µM 97% | [1]; at 33.0 µM 76% | [1]; [18] 78% | [1]; at 50.0 µM 86.5% | [1]; at 100.0 µM 98% | [2]; at 100.0 µM 99% | [3]; [18] 92% | [4]; at 33.0 µM 78% | [4]; at 100.0 µM 97% | [5]; [18] 96% | [6]; [18] 93% | [6]; at 100.0 µM 97% | [7]; at 33.0 µM 97% | [7]; at 100.0 µM 94% | [8]; at 33.0 µM 75% | [8]; at 100.0 µM 99% | [14]; at 33.0 µM 73% | [14]; at 100.0 µM 98% | [9]; at 50.0 µM 80% | [15]; at 100.0 µM 98%
inactive: [10]; at 1.2 µM -8% | [10]; at 3.7 µM 12% | [10]; at 11.0 µM 21% | [10]; at 33.0 µM 64% | [11]; at 1.2 µM -10% | [11]; at 3.7 µM 4% | [11]; at 11.0 µM 1% | [11]; at 33.0 µM 50% | [16]; at 1.2 µM 17% | [16]; at 3.7 µM 17% | [16]; at 11.0 µM 33% | [13]; at 1.2 µM 12% | [13]; at 3.7 µM 10% | [13]; [17] 47% | [13]; at 11.0 µM 17% | [13]; at 33.0 µM 58% | [1]; at 1.2 µM 10% | [1]; at 3.7 µM 15% | [1]; [17] 17% | [1]; at 11.0 µM 31% | [2]; at 1.2 µM 12% | [2]; at 3.7 µM 21% | [2]; at 11.0 µM 26% | [2]; at 33.0 µM 66% | [3]; [17] -24% | [3]; at 50.0 µM 46.1% | [4]; at 1.2 µM 7% | [4]; at 3.7 µM 21% | [4]; at 11.0 µM 27% | [5]; [17] 19% | [5]; at 50.0 µM 40.2% | [6]; at 1.2 µM 8% | [6]; at 3.7 µM -8% | [6]; [17] 10% | [6]; at 11.0 µM 22% | [6]; at 33.0 µM 55% | [6]; at 50.0 µM 28.4% | [7]; at 1.2 µM -25% | [7]; at 3.7 µM -21% | [7]; at 11.0 µM 38% | [8]; at 1.2 µM -1% | [8]; at 3.7 µM 20% | [8]; at 11.0 µM 33% | [14]; at 1.2 µM 27% | [14]; at 3.7 µM 30% | [14]; at 11.0 µM 36% | [9]; [17] 12% | [9]; [18] 40% | [15]; at 1.2 µM 10% | [15]; at 3.7 µM 7% | [15]; at 11.0 µM 33% | [15]; at 33.0 µM 55%
